The results in this text go back to PubChem BioAssay AID2012 (Sanford-Burnham Center for Chemical Genomics, 2009).

The inhibition is the change of the read-out against control, counted positive when it falls.

The whole screen tested about 290,000 compounds, of which about 2,700 (0.93%) were called active. How the calls were made is not given here. The list comes from a sample in which actives are over-represented; it also holds similar structures and randomly drawn compounds.

In this assay the target is Eukaryotic translation initiation factor 4H (Homo sapiens) (UniProt Q15056). Description: human eIF4H binding inhibitors, primary screen, translation initiation inhibitor project, biochemical, uHTS, fluorescence polarization (AID 2012).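 Further: calls also rest on retests at 20 µM and on dose response follow-up.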 The conditions noted are these: eIF4H fluorescence polarization binding assay, stronger effect = higher value. Background: Fluorescence polarisation rises when a labelled molecule tumbles more slowly, as on binding a larger partner.

Take `NC(=O)c1c(NC(=O)c2ccccc2)sc2c1CCCC2`: the inhibition (at 35 µM) was -0.5% (inactive).
In the case of `COC(=O)CCCC1=CC2=CC(=O)C(C)(OC(=O)c3cccs3)C(=O)C2=CN1CC1CC1` (stereo not drawn), the inhibition (at 35 µM) is 45.8% (inactive).
On the same count and under the same terms, next, `Cc1ccc(NC(=S)Nc2ccc(F)cc2)cc1`: -11.3% (inactive); `Cc1ccn2c(c1)nc(=O)c1cc(S(=O)(=O)N3CCC(C)CC3)ccc12`: -3.5% (inactive).
Turning to `Cc1cc2ccccc2n1CCC(=O)O`, the inhibition was 52.4% (active) (at 35 µM) and 80.5% (confirmation average, at 20 µM).
Consider `CSc1ccc(/C=N/N2CCN(Cc3ccccc3Cl)CC2)cc1`, for which the inhibition (at 35 µM) was 0.6% (inactive).
On the same count and under the same terms, next, `COc1ccc(Cl)cc1NC(=O)CCS(=O)(=O)c1ccc(Br)cc1`: 84.2% (active).
Still for that read-out and setting: next, `Cc1c(OC(C)C(=O)N[C@@H](Cc2ccccc2)C(=O)O)ccc2c3c(c(=O)oc12)CCCC3` (stereo partly drawn): 5.5% (inactive).
On to `Cc1cc(C)c(C(N)=O)c(Cl)n1`, for which the inhibition is 19.4% (active) (at 35 µM) and 93.1% (confirmation average, at 20 µM).
Turning to `CC(=O)NS(=O)(=O)c1ccccc1`, under “at 35 µM”, the inhibition is -6.2% (inactive).
On to `N#CC1=C(N)C(C#N)(C#N)[C@H](c2ccsc2)[C@H]2COCC=C12`, for which the inhibition (at 35 µM) was 113% (inactive) and the inhibition (confirmation average, at 20 µM) was -3.8%.
As for `COc1cc2c(C(=O)N3CCN(C)CC3)c(CSc3ccccc3)n(C)c2cc1Br`, the inhibition (at 35 µM) is 1.1% (active) and the inhibition (confirmation average, at 20 µM) worked out at 81.5%.
In the case of `O=C(N/N=C/c1ccc([N+](=O)[O-])o1)c1cccc(S(=O)(=O)N2CCOCC2)c1`, the inhibition is, setting by setting: (at 35 µM) 52% (active); (confirmation average, at 20 µM) 78.6%.
With `CCOc1ccc(-n2cnnn2)cc1S(=O)(=O)N1CCC(C)CC1C` (stereo not drawn), the inhibition by setting is: (at 35 µM) 3.6% (active); (confirmation average, at 20 µM) 90.8%.
For `COCc1ccc(CN2CCC(Oc3ccc(C(=O)NCc4ccccn4)cc3)CC2)o1`, where the note is “at 35 µM”, the inhibition was -2.5% (inactive).
Consider `O=C(c1ccc(S(=O)(=O)N2CCOCC2)cc1)N1CCN(c2ccccc2)CC1`, for which the inhibition (at 35 µM) is -4.2% (inactive).
Still for that read-out and setting: next, `CCOC(=O)CC1(NC(=O)c2cc(COc3cncc(Cl)c3)on2)CCCCC1`: -10.4% (inactive); `Cc1ccc2nc3c(cc(C(=O)NCCc4ccccc4)c(=N)n3CC3CCCO3)c(=O)n2c1` (stereo not drawn): 94.7% (active); `COc1cc2c(cc1OC)C(C)N(S(=O)(=O)c1cnc(Cl)c(Cl)c1)CC2` (stereo not drawn): 1.8% (inactive).
On to `O=C(NC1CCC(O)CC1)c1ccccc1OCc1ccc(F)cc1` (stereo not drawn), for which the inhibition (at 35 µM) was 4.1% (inactive).
`O=C1NC(c2cccc(Cl)c2)Nc2ccccc21` (stereo not drawn): for the setting “at 35 µM”, the inhibition is -8.5% (inactive).
For the molecule `CO/N=C(\N)c1ccc([N+](=O)[O-])cc1`, under “at 35 µM”, the inhibition was 0.6% (inactive).
With `COC(=O)[C@@H]1CCCN1C(=O)c1cc(COc2cccc3cccnc23)on1`, the inhibition (at 35 µM) was 4.3% (inactive).
Still for that read-out and setting: next, `Cc1cc(/C=C2\SC(=Nc3ccc(N4CCOCC4)cc3)N(C)C2=O)c(C)n1-c1cccnc1`: 2.5% (inactive).
Turning to `O=C1OC(/C=C/c2ccccc2)=NC/1=C/c1ccco1`, the inhibition is 76.9% (inactive) (at 35 µM) and 4.3% (confirmation average, at 20 µM).
For the molecule `COc1ccc2[nH]c(=O)c(C3c4cc(OC)c(OC)cc4CCN3C(=O)c3ccco3)cc2c1` (stereo not drawn), where the note is “at 35 µM”, the inhibition is -6.8% (inactive).
On the same count and under the same terms, next, `CC(=O)N1c2ccc(S(=O)(=O)N(C)CC(=O)N(C)Cc3ccccc3)cc2CC1C` (stereo not drawn): 2.8% (inactive).
On to `Cc1ccc(S(=O)(=O)N(CC(=O)Nc2cccnc2)c2ccc(Br)cc2)cc1`, for which, under “at 35 µM”, the inhibition was 2% (inactive).
In the case of `N#Cc1ccccc1CN1C(=O)S/C(=C/c2cccn2-c2cccc(C(=O)O)c2)C1=O`, the inhibition was 81.6% (active) (at 35 µM) and 74.8% (confirmation average, at 20 µM).
Regarding `CCCCSCCCNC(=O)C1CCC(CNS(=O)(=O)c2ccc(NC(C)=O)cc2)CC1` (stereo not drawn), for the setting “at 35 µM”, the inhibition was 2.4% (inactive).
For `Cc1cc(OC(=O)c2c(Cl)cccc2Cl)nc(C)n1`, for the setting “at 35 µM”, the inhibition was -11.4% (inactive).
As for `COc1ccccc1OCc1ccc(C(=O)NC(C)c2ccccc2)o1` (stereo not drawn), the inhibition (at 35 µM) was -6.4% (inactive).
The same measure, in the same setting: next, `CCNCc1cc2cc(C)ccc2[nH]c1=O`: 24% (inactive); `CNC(=S)N1CCC(NC(=O)C(Cc2ccc(F)cc2)NC(C)=O)CC1` (stereo not drawn): 63.8% (active); `Cn1c(=O)n(Cc2ccco2)c(=N)c2c3c(sc21)CCCC3`: -14.4% (inactive).
Turning to `CN1CCN(C(=O)C(=O)c2cn(CC(=O)N3CCCC3)c3ccccc23)CC1`, under “at 35 µM”, the inhibition is -7.2% (inactive).
`Cc1ccc(S(=O)(=O)NC(=O)c2cccc(C)c2)cc1`: where the note is “at 35 µM”, the inhibition was -5% (inactive).
Regarding `Cn1c(-c2ccco2)nc2cc3ccccc3cc21`, the inhibition (at 35 µM) was 4.9% (inactive).
On the same count and under the same terms, next, `CCOc1cc(/C=C2\SC(N3CCCC(C)C3)=NC2=O)ccc1O` (stereo not drawn): 1.3% (inactive); `COc1ccc(CNC(=O)c2cc3c(=O)n4ccccc4nc3n(CC3CCCO3)c2=N)cc1` (stereo not drawn): -5.4% (inactive).
On the same count and under the same terms, next, `O=C(CN1CCc2cc3c(cc2C1)OCCCO3)Nc1ccccc1`: 4.5% (inactive); `COc1cccc(NC(=O)C(=O)c2cn(CC(=O)N3CCOCC3)c3ccccc23)c1`: -12.2% (inactive).
Regarding `Cc1c(C2=CCN(S(=O)(=O)c3ccc(Cl)cc3)CC2)c2ccccc2n1C`, the inhibition is, setting by setting: (at 35 µM) 91.5% (active); (confirmation average, at 20 µM) 99.6%.
With `Oc1cccc(/C=N/Nc2ccc(Cl)nn2)c1O`, for the setting “at 35 µM”, the inhibition is 24.2% (inactive).
